This is an account of results in ChEMBL document CHEMBL3988442, “University of Dundee, Small-Polar-MMV Screening Library” (2021).

What all share (set-up): scale not given: direction of the effect not stated beside the values
Assay [1] deals with Protein translocase subunit SecA (Escherichia coli (strain K12)) (UniProt P10408). The experiment in a line: Assay to Identify E. coli SecA ATPase Inhibitors. The format is functional. The conditions noted are these: 30 µM.
The target in assay [2] is T1, Ubiquitin-activating enzyme e1, putative (Leishmania donovani (strain BPK282A1)) (UniProt E9BSI1).
T1 sequence (whole entry): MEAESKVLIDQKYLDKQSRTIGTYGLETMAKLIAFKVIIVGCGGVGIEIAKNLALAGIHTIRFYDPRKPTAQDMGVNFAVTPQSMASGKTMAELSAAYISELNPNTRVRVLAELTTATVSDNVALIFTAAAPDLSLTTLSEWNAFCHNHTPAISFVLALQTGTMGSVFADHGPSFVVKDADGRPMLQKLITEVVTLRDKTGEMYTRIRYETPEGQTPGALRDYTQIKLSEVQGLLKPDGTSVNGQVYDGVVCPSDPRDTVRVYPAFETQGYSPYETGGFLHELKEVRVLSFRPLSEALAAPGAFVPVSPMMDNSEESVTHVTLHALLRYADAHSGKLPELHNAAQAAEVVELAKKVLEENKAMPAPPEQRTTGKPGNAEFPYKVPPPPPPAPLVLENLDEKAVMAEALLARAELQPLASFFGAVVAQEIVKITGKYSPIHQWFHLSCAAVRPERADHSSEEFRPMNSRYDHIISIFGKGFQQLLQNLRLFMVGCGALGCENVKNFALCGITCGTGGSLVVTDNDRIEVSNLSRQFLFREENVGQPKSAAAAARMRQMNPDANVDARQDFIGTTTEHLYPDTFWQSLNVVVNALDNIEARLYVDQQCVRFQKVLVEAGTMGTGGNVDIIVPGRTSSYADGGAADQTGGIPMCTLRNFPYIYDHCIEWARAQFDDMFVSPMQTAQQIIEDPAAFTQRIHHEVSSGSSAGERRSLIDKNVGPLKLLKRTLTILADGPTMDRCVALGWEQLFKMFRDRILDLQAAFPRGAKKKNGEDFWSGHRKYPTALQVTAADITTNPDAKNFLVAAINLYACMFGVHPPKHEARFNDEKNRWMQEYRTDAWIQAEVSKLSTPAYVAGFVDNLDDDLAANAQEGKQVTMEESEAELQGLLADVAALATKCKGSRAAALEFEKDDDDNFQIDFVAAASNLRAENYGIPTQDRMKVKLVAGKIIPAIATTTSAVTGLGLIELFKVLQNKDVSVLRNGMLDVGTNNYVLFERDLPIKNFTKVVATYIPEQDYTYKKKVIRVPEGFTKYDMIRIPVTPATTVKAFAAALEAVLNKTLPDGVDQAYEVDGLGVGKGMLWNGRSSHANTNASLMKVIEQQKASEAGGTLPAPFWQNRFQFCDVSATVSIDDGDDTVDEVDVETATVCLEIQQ
The experiment in a line: Leishmania donovani Ubiquitin Activating Enzyme (LdE1). Particulars: 30 µM. It counts as functional.

The target in assay [3] is AMP-activated protein kinase, AMPK (Homo sapiens) (UniProt P54646+O43741+P54619+Q9UGJ0+Q9Y478+Q13131+Q9UGI9). Kind of assay: AMP-dependent Kinase enzyme assay. An in vitro enzyme assay that detects ADP turnover that is directly proportional to AMPK activity. This uses naive AMPK that is activated during the assay with MK-8722. The conditions noted are these: 30 µM. The format is functional.

In assay [4] the target is Sialic acid-binding Ig-like lectin 9 (Homo sapiens) (UniProt Q9Y336). The experiment in a line: Hs-Siglec9 ALPHAscreen SOP 20170721. The conditions noted are these: 10 µM. In general terms: Bead proximity is the source of the signal in Alpha formats.
Sequence of Sialic acid-binding Ig-like lectin 9 (Homo sapiens) (Q9Y336 whole entry): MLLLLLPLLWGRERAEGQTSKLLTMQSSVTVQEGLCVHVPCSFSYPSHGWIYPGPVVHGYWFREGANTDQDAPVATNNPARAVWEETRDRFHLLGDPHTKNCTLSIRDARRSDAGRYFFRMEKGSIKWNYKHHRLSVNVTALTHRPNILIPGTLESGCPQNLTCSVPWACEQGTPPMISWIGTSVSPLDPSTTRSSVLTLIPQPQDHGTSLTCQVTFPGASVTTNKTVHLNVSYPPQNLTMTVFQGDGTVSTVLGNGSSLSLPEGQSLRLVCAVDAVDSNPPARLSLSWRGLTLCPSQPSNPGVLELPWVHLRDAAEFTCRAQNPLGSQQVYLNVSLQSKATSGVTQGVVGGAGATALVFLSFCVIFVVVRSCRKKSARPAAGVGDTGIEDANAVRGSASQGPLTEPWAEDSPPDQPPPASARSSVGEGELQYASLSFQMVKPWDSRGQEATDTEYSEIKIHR
For a further assay, the system named is Trypanosoma cruzi. The experiment in a line: Trypanosoma cruzi phosphomannomutase and mannose-1-phosphate guanylyltransferase assay. It counts as functional. Particulars: 10 µM.
The target in assay [5] is T2, Arginase-2, mitochondrial (Homo sapiens) (UniProt P78540).
T2 sequence (whole entry): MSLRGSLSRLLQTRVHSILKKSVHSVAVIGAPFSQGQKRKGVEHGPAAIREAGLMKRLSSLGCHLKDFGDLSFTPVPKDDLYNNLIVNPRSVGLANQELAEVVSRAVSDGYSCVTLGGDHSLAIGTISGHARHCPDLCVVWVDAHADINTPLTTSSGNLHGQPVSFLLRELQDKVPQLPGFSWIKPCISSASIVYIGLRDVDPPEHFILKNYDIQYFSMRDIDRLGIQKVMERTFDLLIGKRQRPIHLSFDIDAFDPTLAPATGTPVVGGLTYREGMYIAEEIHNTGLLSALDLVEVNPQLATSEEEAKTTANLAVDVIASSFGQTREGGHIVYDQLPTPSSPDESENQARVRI
Kind of assay: in vitro enzyme assay to detect the production of urea directly proportional to the activity of Arginase II. Also: in the data most compounds retested in dose-response had high values. The format is functional. The conditions noted are these: 33.3 µM.

In assay [6] the target is T3, Proteasome subunit beta (Trypanosoma cruzi) (UniProt O96673).
T3 sequence (whole entry): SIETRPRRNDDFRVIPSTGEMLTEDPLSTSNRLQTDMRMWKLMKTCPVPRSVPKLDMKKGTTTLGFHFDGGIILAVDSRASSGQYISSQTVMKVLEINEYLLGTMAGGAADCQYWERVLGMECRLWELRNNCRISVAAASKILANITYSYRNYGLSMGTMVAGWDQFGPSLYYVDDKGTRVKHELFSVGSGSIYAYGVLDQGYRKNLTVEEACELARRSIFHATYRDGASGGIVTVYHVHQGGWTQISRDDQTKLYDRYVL
The experiment in a line: Trypanosoma cruzi proteasome chymotrypsin-like activity (TcProtChymo) assay. Also: in the data most compounds retested in dose-response had high values. The format is functional. The conditions noted are these: 9.37 µM.

For another assay, the species on record is Homo sapiens. Kind of assay: To identify inhibition of the IFN signalling (Jak-Stat) pathway via expression of an eGFP reporter gene under the control of an IFN-stimulated response element (ISRE) containing MxA promoter. Particulars: 30 µM. The format is functional.
The target in assay [7] is T4, Tyrosyl-tRNA synthetase, putative (Trypanosoma cruzi (strain CL Brener)) (UniProt Q4DSP6).
T4 sequence (whole entry): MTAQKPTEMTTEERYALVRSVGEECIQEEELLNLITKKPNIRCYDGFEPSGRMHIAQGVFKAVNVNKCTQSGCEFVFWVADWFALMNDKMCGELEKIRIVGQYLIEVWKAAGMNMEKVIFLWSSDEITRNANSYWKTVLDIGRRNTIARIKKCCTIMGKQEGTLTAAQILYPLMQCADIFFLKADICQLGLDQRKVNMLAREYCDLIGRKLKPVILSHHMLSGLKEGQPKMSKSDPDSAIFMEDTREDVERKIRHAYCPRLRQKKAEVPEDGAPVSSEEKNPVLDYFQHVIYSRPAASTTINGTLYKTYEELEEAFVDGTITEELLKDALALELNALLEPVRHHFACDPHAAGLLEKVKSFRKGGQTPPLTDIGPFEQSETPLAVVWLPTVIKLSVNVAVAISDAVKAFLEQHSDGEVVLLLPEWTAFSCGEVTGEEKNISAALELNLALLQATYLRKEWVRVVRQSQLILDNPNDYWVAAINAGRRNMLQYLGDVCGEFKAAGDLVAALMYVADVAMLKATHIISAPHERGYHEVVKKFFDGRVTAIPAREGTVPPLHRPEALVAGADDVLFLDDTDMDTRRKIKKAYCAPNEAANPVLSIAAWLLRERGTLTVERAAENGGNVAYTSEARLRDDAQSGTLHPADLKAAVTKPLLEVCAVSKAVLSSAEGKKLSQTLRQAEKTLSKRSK
Kind of assay: Trypanosoma cruzi tyrosyl tRNA synthetase (TcYRS) _High Tyrosine SOP. Also: in the data most compounds retested in dose-response had high values. The format is functional. The conditions noted are these: 30 µM.

Assay [8] addresses T4, Tyrosyl-tRNA synthetase, putative (Trypanosoma cruzi (strain CL Brener)). The experiment in a line: Trypanosoma cruzi tyrosyl tRNA synthetase (TcYRS) SOP. The format is functional. The conditions noted are these: 30 µM.
In assay [9] the target is Chromo domain-containing protein 1 (Saccharomyces cerevisiae (strain ATCC 204508 / S288c) (Baker's yeast)) (UniProt P32657). The experiment in a line: ScCHD-1 Enzyme Inhibition Assay. Also: in the data most compounds retested in dose-response had high values. The format is functional. The conditions noted are these: 30 µM.
Sequence of Chromo domain-containing protein 1 (Saccharomyces cerevisiae (strain ATCC 204508 / S288c) (Baker's yeast)) (P32657 whole entry, the tested form may be a part): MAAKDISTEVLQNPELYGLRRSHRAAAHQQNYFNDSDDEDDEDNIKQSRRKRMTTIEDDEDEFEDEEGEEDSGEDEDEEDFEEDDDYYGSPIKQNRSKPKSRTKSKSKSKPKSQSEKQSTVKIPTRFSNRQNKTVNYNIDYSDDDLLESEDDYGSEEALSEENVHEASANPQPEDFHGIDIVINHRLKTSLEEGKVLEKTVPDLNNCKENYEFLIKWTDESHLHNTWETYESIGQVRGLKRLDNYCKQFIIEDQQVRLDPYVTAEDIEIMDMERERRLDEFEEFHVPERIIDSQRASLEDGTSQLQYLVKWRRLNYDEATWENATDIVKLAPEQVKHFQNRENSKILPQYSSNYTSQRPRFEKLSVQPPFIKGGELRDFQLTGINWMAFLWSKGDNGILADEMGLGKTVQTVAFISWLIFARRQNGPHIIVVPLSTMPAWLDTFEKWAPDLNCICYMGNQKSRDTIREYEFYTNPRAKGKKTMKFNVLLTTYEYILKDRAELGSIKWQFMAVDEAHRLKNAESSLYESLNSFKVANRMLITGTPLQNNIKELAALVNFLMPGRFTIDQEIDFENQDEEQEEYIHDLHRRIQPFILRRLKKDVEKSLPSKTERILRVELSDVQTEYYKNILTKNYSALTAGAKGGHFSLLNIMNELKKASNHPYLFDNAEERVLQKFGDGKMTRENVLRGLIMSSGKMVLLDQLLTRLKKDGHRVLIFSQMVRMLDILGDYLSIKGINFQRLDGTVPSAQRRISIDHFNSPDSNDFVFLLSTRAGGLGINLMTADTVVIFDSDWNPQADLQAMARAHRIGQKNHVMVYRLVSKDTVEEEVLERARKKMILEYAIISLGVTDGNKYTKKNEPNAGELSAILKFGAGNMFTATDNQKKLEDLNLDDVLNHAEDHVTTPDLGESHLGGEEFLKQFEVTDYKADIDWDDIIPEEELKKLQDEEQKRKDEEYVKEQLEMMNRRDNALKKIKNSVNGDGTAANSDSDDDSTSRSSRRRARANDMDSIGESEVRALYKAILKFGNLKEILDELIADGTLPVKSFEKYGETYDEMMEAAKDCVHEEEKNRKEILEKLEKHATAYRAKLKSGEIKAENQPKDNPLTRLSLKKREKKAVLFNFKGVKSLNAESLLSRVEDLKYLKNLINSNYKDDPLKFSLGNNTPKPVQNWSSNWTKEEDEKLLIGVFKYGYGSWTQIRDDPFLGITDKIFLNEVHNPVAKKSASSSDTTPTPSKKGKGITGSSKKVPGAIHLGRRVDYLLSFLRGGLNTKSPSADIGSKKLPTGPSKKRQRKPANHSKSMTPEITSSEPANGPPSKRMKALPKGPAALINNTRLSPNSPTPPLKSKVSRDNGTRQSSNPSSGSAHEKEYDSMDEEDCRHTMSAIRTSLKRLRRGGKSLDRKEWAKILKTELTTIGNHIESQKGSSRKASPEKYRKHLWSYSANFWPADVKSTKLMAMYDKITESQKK

For some of these results: Measured potencies and affinities stand elsewhere.

Sequence of Protein translocase subunit SecA (Escherichia coli (strain K12)) (P10408 whole entry): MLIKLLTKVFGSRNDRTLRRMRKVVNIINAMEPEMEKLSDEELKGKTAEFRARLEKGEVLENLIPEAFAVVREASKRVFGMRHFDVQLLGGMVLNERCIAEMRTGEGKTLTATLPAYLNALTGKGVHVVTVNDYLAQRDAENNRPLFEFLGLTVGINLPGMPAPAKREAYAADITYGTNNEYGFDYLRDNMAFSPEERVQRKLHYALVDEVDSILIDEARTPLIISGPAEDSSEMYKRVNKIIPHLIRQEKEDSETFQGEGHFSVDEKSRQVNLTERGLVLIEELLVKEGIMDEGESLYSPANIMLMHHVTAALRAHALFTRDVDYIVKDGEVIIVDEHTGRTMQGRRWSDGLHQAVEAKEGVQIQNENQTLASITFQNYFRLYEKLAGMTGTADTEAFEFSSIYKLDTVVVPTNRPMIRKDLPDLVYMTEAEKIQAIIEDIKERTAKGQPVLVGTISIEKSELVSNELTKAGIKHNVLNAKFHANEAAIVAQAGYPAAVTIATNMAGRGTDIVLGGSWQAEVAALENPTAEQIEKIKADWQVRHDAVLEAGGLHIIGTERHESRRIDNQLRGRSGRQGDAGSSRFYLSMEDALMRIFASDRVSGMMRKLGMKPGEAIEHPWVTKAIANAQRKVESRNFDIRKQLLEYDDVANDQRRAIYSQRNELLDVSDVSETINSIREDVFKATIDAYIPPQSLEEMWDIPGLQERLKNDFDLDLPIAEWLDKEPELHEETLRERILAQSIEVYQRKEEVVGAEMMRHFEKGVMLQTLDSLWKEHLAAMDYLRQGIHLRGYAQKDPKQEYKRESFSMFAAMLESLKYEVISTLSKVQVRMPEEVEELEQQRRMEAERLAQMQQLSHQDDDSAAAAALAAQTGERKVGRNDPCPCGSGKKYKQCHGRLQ

As for `Cn1ncc2c(=O)[nH]c(N3CCN(C(=O)c4ccsc4)CC3)nc21`, the Percent Effect was -5.57% in assay [1]; 2.7% in [2]; 2.37% in assay [3]; -0.0131% in assay [4]; -6.32% with Trypanosoma cruzi; 17.2% in assay [5]. Further, the Percent Effect in assay [6] is 3.24%; in the assay listed under Homo sapiens, 25%; in assay [7] it was -1.48%; in [8], -11.1%; in [9], 1.01%.

For the compound `O=C(O)C1(Cc2cc(-c3ccc(F)cc3F)no2)CCOCC1`, the Percent Effect is -4.49% in assay [1]; 4.05% in [2]; 11% in assay [3]; -5.88% in assay [4]; -8.3% in the assay on Trypanosoma cruzi; -9.51% in assay [5]. For the same compound, the Percent Effect is 14.2% in [6]; 6.33% in the assay listed under Homo sapiens; -4.3% in [7]; -1.3% in assay [8]; -7.79% in assay [9].

For `Cn1c(CN2CCOC(c3nc(C(C)(C)C)n[nH]3)C2)nnc1C1CC1` (stereo unspecified), the Percent Effect in assay [1] is -7.68%; in assay [2], -26%; in assay [3], -4.74%; in [4], -20.2%; in the assay with Trypanosoma cruzi, 7.35%; in [5] it was -8.63%. In addition, the Percent Effect in assay [6] was 4.93%; in the assay filed under Homo sapiens, -6.09%; in [7] it was 3.81%; in assay [8], 18.8%; in assay [9], -22.6%.

Turning to `CC1=N[C@@]2(CC[C@@H]3CN(Cc4ccccc4F)C[C@@H]32)C(=O)N1CC1CC1`, the Percent Effect in assay [1] was -5%; in assay [2], 0%; in assay [3], 5.98%; in assay [4], -2.03%; with Trypanosoma cruzi it was -0.195%; in assay [5] it was -2.5%. Moreover, the Percent Effect in [6] came to 2.96%; in the assay filed under Homo sapiens it was 11.1%; in assay [7] it was 4.95%; in assay [8], 3.66%; in [9], 1.49%.

Take `COCCN(Cc1ccc(F)cc1Cl)C(=O)c1ccc(=O)[nH]n1`: the Percent Effect in assay [1] is -4.94%; in [2], 6.94%; in assay [3], -10.2%; in assay [4], 29.6%; in the assay with Trypanosoma cruzi it was 4.37%; in assay [5], 6.18%. The Percent Effect in assay [6] is 10.3%; in the assay listed under Homo sapiens it was -2.22%; in assay [7], 2.1%; in [8], 5.13%; in assay [9] it was -5.81%.

Take `CCc1nccc(CN2CCCC(c3nn(C)c(=O)n3CC)C2)n1` (stereo unspecified): the Percent Effect in assay [1] is -3.27%; in [2], 8.11%; in [3], -2.62%; in [4], 37.3%; in the assay on Trypanosoma cruzi, 2.64%; in [5], 8.19%. Also, the Percent Effect in [6] was -1.63%; in the assay filed under Homo sapiens, 2.84%; in assay [7] it was 4.3%; in assay [8], 13.6%; in assay [9], -3.17%.

On to `Cc1noc([C@H]2C[C@@H]3CCN(CC4CC4)C[C@H]3O2)n1`, for which the Percent Effect in [1] is -4.27%; in [2] it was 7.79%; in assay [3] it was 4.66%; in [4], 0.715%; in the assay on Trypanosoma cruzi it was -1.48%; in [5], -0.645%. Besides, the Percent Effect in assay [6] is 3.13%; in the assay filed under Homo sapiens, 4.2%; in [7], -1.06%; in assay [8] it was 3.85%; in [9], -3.28%.

As for `CC(C)c1ccc(C(C)NC(=O)N2CCC(n3cncn3)CC2)cc1` (stereo unspecified), the Percent Effect was -4.08% in assay [1]; 10.1% in assay [2]; -2.45% in assay [3]; 13.7% in assay [4]; -3.87% with Trypanosoma cruzi; 0% in assay [5]. Also, the Percent Effect was 5.49% in assay [6]; 13.3% in the assay filed under Homo sapiens; 3.45% in [7]; 8.86% in assay [8]; -3.06% in assay [9].

With `CCC1=N[C@@]2(CC[C@@H]3CN(S(=O)(=O)CC(C)C)C[C@@H]32)C(=O)N1C`, the Percent Effect in [1] is -0.279%; in assay [2], 10.4%; in assay [3], 4.02%; in assay [4], 2.43%; in the assay on Trypanosoma cruzi, -3.25%; in assay [5], 7.1%. Further, the Percent Effect is 13.2% in [6]; -9.27% in the assay listed under Homo sapiens; 5.29% in [7]; 16.7% in assay [8]; -9.12% in assay [9].

In the case of `COc1ccc(-c2nc(CN3CCOCS3(=O)=O)c(C)o2)cc1`, the Percent Effect was -1.22% in assay [1]; 8% in assay [2]; -8.87% in assay [3]; 2.98% in assay [4]; -4.58% in the assay on Trypanosoma cruzi; -3.12% in assay [5]. Besides, the Percent Effect was 14.8% in [6]; 10.4% in the assay filed under Homo sapiens; 2.73% in assay [7]; 8.64% in [8]; -5.54% in assay [9].

As to `NC(=O)C(CNC(=O)Cc1ccc(F)cc1)Cc1ccc(F)cc1` (stereo unspecified), the Percent Effect in assay [1] is -4.48%; in assay [2], 2.63%; in [3], -46.9%; in [4], -3.44%; in the assay on Trypanosoma cruzi, -4.19%; in assay [5] it was 0%. In addition, the Percent Effect in assay [6] was 11.4%; in the assay listed under Homo sapiens it was 19.6%; in [7], 0%; in assay [8], 0%; in assay [9], -3.68%.
